In the library only some 21% were active in any assay of this set; here they are far more common.
DT40 TDP1 CPT = growth inhibition of DT40 Tdp1-/-;hTDP1 cells with camptothecin (screen for TDP1 inhibitors); chicken DT40 Tdp1-/-;hTDP1 cells + 20 nM CPT, ATP luminescence, 48 h; AID 686979; 420,000 tested, 12% active; Potency, µM (titrated, usually from 46.2 µM), for inactives: at the highest dose activity change, negative = growth inhibition, actives largely listed as inhibitors; also: potency is read from the fitted curve at half-maximal effect; nearly all actives have a fitted effect of over 55% in size
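Chicken DT40 Tdp1-/- cells stably complemented with human TDP1 were seeded at 400 cells/well in medium containing 20 nM camptothecin, exposed to pin-transferred compounds, and grown at 37 °C for at least 48 hr. Viability was read as ATP luminescence.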
IL1B secr inh = inhibitors of inflammasome signaling (IL-1 beta secretion); THP-1 LPS/ATP IL-1B secretion, AlphaLISA, 16 h; stronger effect = lower value; activity change, % at 57.5 µM; 360,000 tested, 4.7% active; AID 743279; in the data active = activity change below about -50%; inconclusive = mostly about -30% to -49%
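Secreted IL-1B measured by AlphaLISA bead assay after 16 h compound exposure of THP-1 cells; compounds (final up to 57.5 uM) added 1 h before LPS (250 ng/mL) and ATP (1.25 mM) stimulation; lower signal means less secretion.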
Gal4-VP16 FLuc = inhibits Gal4-VP16 luciferase reporter, ROR gamma counter-screen. Drosophila S2 Gal4-VP16 UAS-luciferase, luminescence, 20 h. Potency, µM (doses to about 53.6 µM), for the others: at the highest dose activity, negative = inhibition, most hits filed as inhibitors. 310,000 tested, 3.5% active. AID 2546;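 also: Gal4-VP16 expression switched on by copper sulfate through the metallothionein promoter; potency is read from the fitted curve at half-maximal effect; nearly all actives have a fitted effect of over 50% in size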
ELG1 DNA repair = blocks ELG1-dependent DNA repair in HEK293T cells; HEK293T ELG1-luciferase reporter, luminescence, 16 h; DNA damage induced by 5-fluorouridine; Potency, µM (series often up to 46.1 µM), for the others: at the top dose activity change, negative = inhibition, usual class: inhibitors; 330,000 tested, 2.3% active; AID 504467; also: potency is read from the fitted curve at half-maximal effect; nearly all actives have a fitted effect of over 55% in size
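Overnight (16 hr) co-exposure of 2,000 cells/well to 5-fluorouridine and compound at 37 °C preceded detection. Luciferase was quantified via ONE-Glo luminescence; loss of signal denotes inhibition.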
RORg inh = ROR gamma (mouse) transcription inhibition; P51450; 310,000 tested, 5.4% active; Drosophila S2 Gal4-RORgamma UAS-luciferase reporter, 20 h; AID 2551; Potency, µM (top dose mostly 53.6 µM), inactives show top-dose activity change, negative = inhibition, most hits filed as inhibitors; also: potency is read from the fitted curve at half-maximal effect; nearly all actives have a fitted effect of over 60% in size
Target sequence (P51450 whole entry, looked up, the tested form may be a part): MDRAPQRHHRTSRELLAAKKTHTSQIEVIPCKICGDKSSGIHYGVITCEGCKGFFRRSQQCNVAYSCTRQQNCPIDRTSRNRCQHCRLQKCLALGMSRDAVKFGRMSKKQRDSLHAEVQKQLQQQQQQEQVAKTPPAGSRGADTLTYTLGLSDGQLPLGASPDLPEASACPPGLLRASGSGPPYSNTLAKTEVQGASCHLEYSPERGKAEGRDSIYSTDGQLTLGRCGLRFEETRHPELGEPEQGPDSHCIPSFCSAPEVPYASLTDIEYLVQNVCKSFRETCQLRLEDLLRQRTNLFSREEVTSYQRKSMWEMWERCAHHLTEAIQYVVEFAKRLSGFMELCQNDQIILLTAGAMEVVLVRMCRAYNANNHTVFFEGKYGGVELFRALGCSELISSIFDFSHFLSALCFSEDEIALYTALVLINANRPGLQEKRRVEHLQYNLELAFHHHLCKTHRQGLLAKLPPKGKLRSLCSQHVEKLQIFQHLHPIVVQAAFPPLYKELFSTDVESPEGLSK
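Luciferase reporter read in Schneider cells carrying Gal4-RORγ (mouse) and UAS-Photinus luciferase; cells given compound 1 h before 700 uM copper sulfate induction, then incubated 20 h at ambient temperature.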
TDP1 cell noCPT = qHTS for Inhibitors of human tyrosyl-DNA phosphodiesterase 1 (TDP1): qHTS in cells in absence of CPT | DT40 Tdp1-/- hTDP1 cells, no CPT, ATP luminescence, 48 h | Potency, µM (highest dose often 46.2 µM), inactives show top-dose activity change, negative = growth inhibition, actives largely listed as inhibitors | 420,000 tested, 15% active | AID 686978, 2013; also: potency is read from the fitted curve at half-maximal effect; nearly all actives have a fitted effect of over 55% in size
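Camptothecin absent (DMSO only). Human TDP1-complemented DT40 knockout cells, 400 cells/well, 37 °C for minimum 48 hr; ATP measured via CellTiter-Glo, 30 min dark incubation, luminescence.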
Starred values were filed as active, the others as inactive; [ ] = remark or other dose. Unless noted, calls follow the shape of the dose curve; as a rule, active = well fitted curve in the direction sought with a large enough effect; inconclusive = small, poorly fitted or top-dose-only effect, or another doubt; inactive = no such curve, though single readings can be large; an effect the other way counts as inactive or inconclusive. % is scaled to controls: 0 for no effect and ±100 for the full control effect.

How did CCN1CCCC1CNC(=O)c1cnn(-c2nccc(-c3cccs3)n2)c1C1CC1 (stereo unspecified) do in these assays?
DT40 TDP1 CPT: 6.3%[9.04 µM]; TDP1 cell noCPT: -12.5%

Results for CCCCNc1c(-c2ccc(SC(C)CC)c(OC)c2)nc2ccc(C)cn12 (stereo unspecified) ?
DT40 TDP1 CPT: 5.8µM*; IL1B secr inh: -92.9*; ELG1 DNA repair: 5.3%; TDP1 cell noCPT: 6.51µM*

What do the screens show for `Cc1ccccc1CN(C)C(=O)COC(=O)c1ccc2[nH]c(C)c(C)c2c1`?
DT40 TDP1 CPT: 16.4µM*; IL1B secr inh: -60.8*; ELG1 DNA repair: 25.9µM*; TDP1 cell noCPT: inconclusive

Results for CCC(=O)NC(c1ccc(Cl)cc1Cl)c1ccc2cccnc2c1O (stereo unspecified) ?
DT40 TDP1 CPT: 5.17µM*; IL1B secr inh: -85.5*; Gal4-VP16 FLuc: inconclusive; ELG1 DNA repair: inconclusive; RORg inh: -0.9%[1.91 µM]; TDP1 cell noCPT: 5.17µM*

How did CC(NC(=O)CSc1ncccn1)c1ccc(Cl)cc1Cl (stereo unspecified) do in these assays?
DT40 TDP1 CPT: -4.9%; IL1B secr inh: 21.9; Gal4-VP16 FLuc: -2.4%; ELG1 DNA repair: -1.9%; RORg inh: 13.8%; TDP1 cell noCPT: inconclusive

How did N#CC(=C=[N-])c1nc2ccccc2nc1-[n+]1cccc(NC(=O)c2ccc(F)cc2)c1 do in these assays?
Gal4-VP16 FLuc: -1.8%; ELG1 DNA repair: 7.2%; RORg inh: -1.2%

What do the screens show for `CCCCNC(=S)N=Nc1c(O)n(Cc2ccccc2)c2ccccc12`?
DT40 TDP1 CPT: 16.4µM*; IL1B secr inh: -26.6; Gal4-VP16 FLuc: 6.31µM*; ELG1 DNA repair: -2.5%; RORg inh: 6.31µM*; TDP1 cell noCPT: 2.59µM*

Results for O=C(NNC(=O)c1ccc(Cn2cccn2)o1)NC12CC3CC(CC(C3)C1)C2 ?
DT40 TDP1 CPT: 6.5%; IL1B secr inh: -12.1; Gal4-VP16 FLuc: 5.3%; ELG1 DNA repair: 8.4%; RORg inh: -19.2%; TDP1 cell noCPT: 4.4%

What do the screens show for `COc1ccccc1/C=C/c1nc(C#N)c(N2CCCCC2)o1`?
DT40 TDP1 CPT: -72.2%; TDP1 cell noCPT: 16.4µM*

How did CCOc1ccc(N(CC(=O)OC)S(=O)(=O)c2ccc(OC)c(OC)c2)cc1 do in these assays?
DT40 TDP1 CPT: inconclusive; IL1B secr inh: 15.1; ELG1 DNA repair: 1.1%; RORg inh: 7.2%[0.365 µM]; TDP1 cell noCPT: inconclusive

What do the screens show for `COc1ccc(NC(=O)c2cccs2)cc1OC`?
DT40 TDP1 CPT: -7.4%; IL1B secr inh: -7.3; Gal4-VP16 FLuc: -2.6%; ELG1 DNA repair: inconclusive; RORg inh: 25.0%; TDP1 cell noCPT: -2.5%

How did C=CCOC(=O)c1[nH]c2c(c1C)C(=O)CC(c1cc(OC)c(OC)c(OC)c1)C2 (stereo unspecified) do in these assays?
DT40 TDP1 CPT: 20.6µM*; IL1B secr inh: inconclusive; Gal4-VP16 FLuc: inconclusive; ELG1 DNA repair: inconclusive; RORg inh: inconclusive; TDP1 cell noCPT: 7.31µM*

Results for O=C(/C=C/c1ccc(Br)cc1)c1ccco1 ?
DT40 TDP1 CPT: 7.31µM*; IL1B secr inh: -108.3*; Gal4-VP16 FLuc: 11.2µM*; ELG1 DNA repair: inconclusive; RORg inh: inconclusive; TDP1 cell noCPT: 16.4µM*

Results for COc1ccc(CCN2C(=O)CN(C3CCC(C)CC3)C(=O)C2c2ccc(OC(C)C)c(OC)c2)cc1OC (stereo unspecified) ?
DT40 TDP1 CPT: 16.4µM*; TDP1 cell noCPT: inconclusive

How did COC(=O)c1c(NC(=O)c2ccco2)sc2c1CC(C)(C)NC2(C)C do in these assays?
DT40 TDP1 CPT: 15.8%; IL1B secr inh: inactive; Gal4-VP16 FLuc: -26.1%; ELG1 DNA repair: 9.2µM*; RORg inh: -10.9%; TDP1 cell noCPT: 7.0%

Results for Cc1ccc(Nc2nnc(SCC3CCCCO3)s2)cc1 (stereo unspecified) ?
DT40 TDP1 CPT: -1.7%; IL1B secr inh: -7.0; Gal4-VP16 FLuc: 4.8%; ELG1 DNA repair: inconclusive; RORg inh: inconclusive; TDP1 cell noCPT: inconclusive

How did O=C(NC(=S)Nc1ccc(Br)cc1)C1CCC1 do in these assays?
DT40 TDP1 CPT: -12.0%; IL1B secr inh: -11.5; Gal4-VP16 FLuc: 7.94µM*; ELG1 DNA repair: inconclusive; RORg inh: 6.31µM*; TDP1 cell noCPT: 7.7%

How did Cc1ccc(CNC(=O)Cn2c(=O)n(-c3ccccc3)c(=O)c3c2c2cc(C)ccc2n3C)cc1 do in these assays?
DT40 TDP1 CPT: -2.0%; TDP1 cell noCPT: 1.7%

What do the screens show for `O=C(Nc1ccc(Nc2ccncc2)cc1)c1ccc([N+](=O)[O-])cc1`?
DT40 TDP1 CPT: 20.6µM*; IL1B secr inh: -97.5*; Gal4-VP16 FLuc: inconclusive; ELG1 DNA repair: inconclusive; RORg inh: inconclusive; TDP1 cell noCPT: 14.6µM*

Results for CCC(Oc1ccccc1)C(=O)N[C@@H]1C(=O)N2[C@@H]1SC(C)(C)[C@@H]2C(=O)O (stereo partly specified) ?
DT40 TDP1 CPT: 0.3%; TDP1 cell noCPT: 0.4%

Results for O=C(COC(=O)c1cc(Cl)ccc1O)c1ccc2c(c1)OCO2 ?
DT40 TDP1 CPT: -15.2%; IL1B secr inh: -2.9; ELG1 DNA repair: inconclusive; TDP1 cell noCPT: inconclusive

How did Cc1ccc(S(=O)(=O)N(C)C)cc1NC(=O)CN1C(=O)NC2(CCc3ccccc32)C1=O (stereo unspecified) do in these assays?
DT40 TDP1 CPT: 1.3%; IL1B secr inh: -2.5; TDP1 cell noCPT: 7.0%

Results for CCOCCN(C(=O)c1ccccc1Cl)c1cccc(C)c1C ?
DT40 TDP1 CPT: 25.9µM*; Gal4-VP16 FLuc: 6.6%; ELG1 DNA repair: 9.7%; RORg inh: -38.0%; TDP1 cell noCPT: inconclusive

How did CSCCC(NC(=O)c1cccc([N+](=O)[O-])c1)C(=O)OCC(=O)N1CCCC1=O (stereo unspecified) do in these assays?
DT40 TDP1 CPT: -4.8%; IL1B secr inh: 4.8; ELG1 DNA repair: 11.3%; TDP1 cell noCPT: -0.9%

Results for COc1ccc(N(C(=O)Cn2nnc3ccccc32)C(C(=O)NCc2ccco2)c2ccc(C)o2)cc1 (stereo unspecified) ?
DT40 TDP1 CPT: -24.0%; IL1B secr inh: -12.3; Gal4-VP16 FLuc: -1.4%; ELG1 DNA repair: -23.7%; RORg inh: 6.5%; TDP1 cell noCPT: -29.9%

What do the screens show for `CCOC(=O)C1CCN(CC(=O)Nc2cc(C)c3c(=O)oc4ccccc4c3n2)CC1`?
DT40 TDP1 CPT: -1.7%; TDP1 cell noCPT: -28.4%

Results for C=C(C(=O)O)c1ccc2ccccc2c1 ?
DT40 TDP1 CPT: 13.9%; TDP1 cell noCPT: 9.4%
